# Data reported in PubChem BioAssay (Tox21).
# Records with an inconclusive call do not appear. Some compounds were tested as several samples or in several runs, with calls that do not always agree. Calls of active or inactive are those of the source. The call rests on the fitted dose curve; in most records, active means well fitted cell-killing curve with a large enough effect in the repeat runs (not every such curve was filed as active); inconclusive means weak or mixed curves, or effect the other way; inactive means no such curve, though single readings can be large or run the other way.
# Test: qHTS assay to identify small molecule antagonists of the estrogen related receptor signaling pathway with the pleiotropic PPARgamma coactivator (PGC) from Tox21 10K library - cell viability counter screen (AID 1224840); further: nearly all actives have a fitted effect of over 40% in size
# Conditions: PGC/ERR reporter cells viability, CellTiter-Fluor, 17.5 h; series mostly up to 92.4 µM; viability change, negative = cytotoxic: at the top concentration
# Description: National Center for Advancing Translational Sciences [NCATS]
# NIH Chemical Genomics Center [NCGC]
# U.S. Environmental Protection Agency [EPA]
# National Institutes of Environmental Health Sciences [NIEHS]
# National Toxicology Program [NTP]
# U.S. Food and Drug Administration [FDA]
# Estrogen related receptors (ERRs), the first orphan nuclear receptors discovered, play an important role in the control of cellular energy metabolism. ERRs are required for high-energy production in response to the environmental challenges. The pleiotropic PPARgamma coactivator (PGC) is a major partner of ERR and a key regulator in energy homeostasis. Together they have been implicated in the etiology of metabolic disorders such as Type 2 diabetes and metabolic syndrome. ERR-alpha was also identified as an adverse marker for breast cancer progression; ERR-alpha-positive tumors have a poor prognosis. To screen and to identify environmental compounds that perturb the ERR and PGC/ERR signaling pathways could provide valuable information for potential therapeutic or preventive measures in the treatment of metabolic disease. To differentiate true PGC/ERR antagonists or agonist from cytotoxic substances, the assay is multiplexed with cell viability assay.
# Tox21 Assay Protocol Summary:
# The PGC/ERR cells were dispensed at 2,000 cells/5 ul/well in 1536-well white plates using a Multidrop dispenser. After the assay plates were incubated at a 37 C/5% CO2 incubator for 6 hours, 23 nL of compounds dissolved in DMSO, positive and negative controls or DMSO only was transferred to the assay plate by a pin tool. The plates were incubated at 37 C for 17.5 hours. 1 ul/well of CellTiter-Fluor reagent was added into the assay plates using a Flying Reagent Dispenser. After 30-minute incubation at 37 C/5% CO2, the fluorescence intensity in the plates was measured using a ViewLux plate reader.
# On the % scale 0 is the no-effect control and ±100 the full control effect; potency means the concentration at half of the fitted maximal effect.
Structure (SMILES),"viability change, negative = cytotoxic",Potency
C#CC(O)CCC (stereo not given),0.334% (inactive),
c1ccc(Nc2cccc3ccccc23)cc1,,inactive
C1CC(COCC2CO2)CCC1COCC1CO1 (stereo not given),-16.4% (inactive),
CCc1ccc(C)nc1,13.5% (inactive),
CCN(CC)c1cccc(C)c1,4.81% (inactive),
CC[N+](CC)(CC)Cc1ccccc1,-12.8% (inactive),
CC1CCCCN1CCCOC(=O)c1ccc(OC2CCCCC2)cc1 (stereo not given),-8.33% [at 42.5 µM] (inactive),
CSc1c(Cl)c(Cl)c(Cl)c(Cl)c1Cl,-0.153% (inactive),
C=CC(=C)CCC=C(C)C,-6.02% (inactive),
NC(=O)c1ccccc1N,-1.27% (inactive),
CC(C)=CC1CC(C)CCO1 (stereo not given),-0.243% (inactive),
O=C1OC(=O)c2cccc3cccc1c23,-16.9% (inactive),
CCOC(=O)CC(C)O (stereo not given),-2.65% (inactive),
NC(=O)C(=O)N/N=C/c1ccc([N+](=O)[O-])o1,0.986% [at 42.5 µM] (inactive),
CCO[Si](C)(C)OCC,-0.932% (inactive),
CC(C)OC(=O)c1cc(C(=O)OC(C)C)cc([N+](=O)[O-])c1,-1.02% (inactive),
CCOC(/C=C(\C)CCC=C(C)C)OCC,6% (inactive),
O=C[C@H](O)[C@H](O)[C@H](O)CO,-0.954% (inactive),
CCN=c1cc2oc3cc(NCC)c(C)cc3c(-c3ccccc3C(=O)OCC)c-2cc1C,,inactive
CC(C)=CCCC(C)O (stereo not given),5.93% (inactive),

Structure (SMILES),"viability change, negative = cytotoxic",Potency
CCOB(OCC)OCC,0.381% (inactive),
CC(COC(=O)c1ccccc1)OC(=O)c1ccccc1 (stereo not given),1.56% (inactive),
C=C(c1ccc(C(=O)O)cc1)c1cc2c(cc1C)C(C)(C)CCC2(C)C,,61.1 µM (active) and inactive
O=C1c2c(O)ccc([N+](=O)[O-])c2C(=O)c2c([N+](=O)[O-])ccc(O)c21,,30.4 µM (active)
Cc1cccc(Br)c1,-5.22% (inactive),
CCc1cccc(CC)c1N(COC)C(=O)CS(=O)(=O)O,-2.67% (inactive),
N[C@@H](CSSC[C@H](N)C(=O)O)C(=O)O,6.11% [at 0.349 µM] (inactive),
Cc1ccc2ccc3cccc4ccc1c2c34,2.86% (inactive),
COc1cccc(O)c1,9.89% (inactive),
Cn1cccc1,5.2% (inactive),
OCCCS,7.87% (inactive),
CC1CCCCC1,-3.17% (inactive),
C[Si](C)(C)Cl,1.94% (inactive),
CCCCCCC(C)Nc1ccc(Nc2ccccc2)cc1 (stereo not given),-29.4% (inactive),
Oc1cc2ccccc2cc1O,-2.42% (inactive),
CCC(=O)CC(C)CC (stereo not given),0.87% [at 0.349 µM] (inactive),
CCCC(=O)OCC(COC(=O)CCC)OC(=O)CCC,-2.33% (inactive),
Clc1ccc(C(c2ccccc2Cl)C(Cl)Cl)cc1 (stereo not given),0.471% [at 42.5 µM] (inactive),
CCC1(c2cnc[nH]2)Cc2ccccc2C1,0.404% [at 42.5 µM] (inactive),
CCCC(CC)CCCCCCCN (stereo not given),0.0555% (inactive),
